The list is not random: actives were taken first. Their share in the collection is about 2.9%.
ADAM17 inh – ADAM17 inhibitors, primary screen, biochemical, QFRET; Disintegrin and metalloproteinase domain-containing protein 17 (Homo sapiens), P78536; recombinant ADAM17, EDANS/DABCYL FRET peptide cleavage; inhibition, % at 6.95 µM; actives 0.83% (n = 370,000); AID 720648, 2013;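 active = inhibition above the mean of compounds lying between control limits plus 3 SD, set per campaign, cut at about 8.5% in these data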
PLCg1 inh – PLC-gamma1 enzyme inhibitors, primary screen, biochemical, fluorescence, purified enzyme; 1-phosphatidylinositol 4,5-bisphosphate phosphodiesterase gamma-1 (Homo sapiens), P19174; fluorogenic substrate; inhibition, % at 12.2 µM; actives 0.84% (n = 370,000); AID 720700, 2013; in the data active = inhibition above about 9.5%
proKLK7 act – proKLK7 zymogen activators, primary screen, biochemical, fluorescence intensity | AID 652039, 2013 | actives 0.9% (n = 370,000) | purified proKLK7, EDANS-DABCYL substrate fluorescence; 100% is mature enzyme control, 0% vehicle | Kallikrein-7 (Homo sapiens), P49862 | activation, % at 7 µM;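 active = activation above the mean of all tested compounds plus 3 SD, computed per campaign excluding outliers beyond control limits, cut at about 13% in these data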
ADAM10 inh – human ADAM10 inhibitors, primary screen, biochemical, QFRET, HTS | AID 720582, 2013 | Disintegrin and metalloproteinase domain-containing protein 10 (Homo sapiens), O14672 | inhibition, % at 7 µM | recombinant ADAM10, EDANS/DABCYL FRET peptide cleavage, 3 h | actives 0.62% (n = 370,000);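 active = inhibition above a per-campaign cutoff equal to the mean of compounds falling between control-based bounds plus 3 SD, cut at about 20% in these data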
PLC-beta3 inh – human PLC-beta3 inhibitors, primary screen, biochemical, fluorescence; AID 720704, 2013; Purified PLC-beta3, fluorogenic substrate; 1-phosphatidylinositol 4,5-bisphosphate phosphodiesterase beta-3 (Homo sapiens), Q01970; actives 0.18% (n = 370,000); inhibition, % at 12.2 µM
PLCgamma1 ctr – PLC-gamma1 enzyme inhibitors, counter-screen for PLC-beta3 inhibitor project, biochemical, fluorescence. shares compounds with PLCg1 inh. actives 3.1% (n = 3,300). inhibition, % at 12.3 µM. purified PLC-gamma1, fluorogenic substrate; in the data active = inhibition above about 9.5%
PLCb3 confirm – PLC-beta3 inhibitor confirmation, biochemical, fluorescence, purified enzyme; fluorogenic substrate fluorescence; inhibition, % at 12.3 µM; shares compounds with PLCg1 inh; actives 1% (n = 3,300); AID 743261, 2014
A number is an active result; . = inactive; / = no result given. Cut-off read from the data, not from the text of the source, unless noted: active = inhibition above about 11%; inactive = the rest.

SMILES	ADAM17 inh	PLCg1 inh	proKLK7 act	ADAM10 inh	PLC-beta3 inh	PLCgamma1 ctr	PLCb3 confirm
CC(CNC(=O)c1cc(Cl)ccc1[N+](=O)[O-])NC(=O)c1cc(Cl)ccc1[N+](=O)[O-] (stereo not given)	.	11	.	.	.	.	.
O=S(=O)(CC1NCc2ccccc21)NCc1ccc(F)cc1 (stereo not given)	.	.	.	.	.	/	/
CCOc1ccc(C(=O)N(CN2CCCC2=O)c2ccccc2)cc1	.	9.9	.	.	.	.	.
CCc1c(-c2cccc(Cl)c2)ncn1CCc1ccccc1OC	.	.	.	.	.	/	/
CC(C)=CCC[C@@]1(C(=O)O)[C@@H]2C/C=C(\C)CC/C=C(\C)CC[C@H]1[C@]1(CC2)CO1	.	.	.	.	.	/	/
Cc1ccc(S(=O)(=O)N2C3CCCCC3O[C@H]2CC(=O)c2ccccc2)cc1 (stereo not given in full)	.	.	.	.	.	/	/
CN(C)S(=O)(=O)n1cc(/C=C(\NC(=O)c2ccccc2Cl)C(=O)NCCN2CCOCC2)c2ccccc21	.	11.8	.	.	.	.	.
CN1CC=C(c2ccccc2)N(c2ccc(Cl)cc2)C1=O	.	.	.	.	.	/	/
CCOC(=O)[C@]12CCCC=C1N(Cc1ccc(OC)cc1)C(=O)[C@@H]2CC(=O)NCc1cccc2ccccc12	.	.	.	.	.	/	/
CC(=O)c1c(C)[nH]c(C(=O)OCC(=O)NCCc2ccc(Cl)cc2)c1C	.	11	.	.	.	.	.
CN(C)CCN1C(=O)C(=O)/C(=C(/O)c2ccc(S(=O)(=O)N3CCOCC3)cc2)C1c1ccc(Br)cc1 (stereo not given)	.	11	.	.	.	.	.
O=C1NC[C@H](CCCCN2C[C@H](Cc3ccc(O)cc3)N(CCc3ccc(O)cc3)C(=O)C2=O)N(CCc2ccccc2)C1=O	.	.	.	.	.	/	/
Cc1ccc(-n2ncc3c(N4CCC(C(N)=O)CC4)ncnc32)c(C)c1	.	15	.	.	.	.	.
O=C(Nc1cccc(Cl)c1)c1csc(COCCO)n1	.	10.0	.	.	.	.	.
O=S(=O)(NCc1cccs1)c1ccc(Br)cc1	.	.	.	.	.	/	/
COc1ccc(-c2cc(C(=O)N3CCCCCC3)c3cc(C)ccc3n2)cc1	.	.	.	.	.	/	/
Cc1ccc(C(C)C)cc1NC(=O)Nc1ccc([N+](=O)[O-])cc1	.	.	.	.	11.7	.	.
C[C@]12CCC(=O)C=C1CC[C@@H]1[C@@H]2[C@@H](O)C[C@@]2(C)[C@H]1CC[C@]2(O)C(=O)CO	.	.	.	.	.	/	/
Cc1ccc(CN2CCSc3ccc(C(=O)NCCCN4CCOCC4)cc32)cc1	.	.	.	.	.	/	/
Cc1cc(N2CCNC[C@@H]2C)ccc1N1CCN(Cc2ccccc2)[C@H](C)C1	.	.	.	.	.	/	/
COc1ccc(CCNC(=O)c2cc3ccccc3oc2=O)cc1	.	.	.	.	.	/	/
CCOc1ccc(S(=O)(=O)Nc2cc(Cl)ccc2O)cc1	.	13	.	.	.	.	.
CCCC#Cc1ccc(CC[C@H]2O[C@H]3CC[C@H](CO)O[C@H]3C[C@H]2NC(=O)CN2CCOCC2)cc1	.	.	.	.	.	/	/
Cc1ccccc1NC(=O)N(C)[C@H]1C[C@H]2c3[nH]c4c(-c5ccc6c(c5)OCO6)cccc4c3CCN2C[C@H]1[C@H](C)O	.	.	.	.	.	/	/

Screening results (PubChem BioAssay)
